Measurements taken from PubChem BioAssay (NCI).
This is part of a sample that, as a whole, favours compounds with a hit. Of some 83,000 tested, about 20% had one in any assay.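 The test compound was applied at a single concentration to cells in 96-well plates for 48 hours, and percent growth was recorded.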 A number with no mark means an inactive call. Calls of active or inactive are those of the source.

The compounds below were run on NCI-H460 lung (assay: NCI-60 one-dose screen, 48 h (100 = growth as untreated, 0 = no growth, -100 = all killed)). Conditions: 10 µM unless noted.
Method: Growth inhibition of the NCI-H460 human Non-Small Cell Lung tumor cell line is measured as a screen for anti-cancer activity. Cells are grown in 96 well plates and exposed to the test compound for 48 hours. Compounds are tested at a single concentration, which is 10^-5 M for most compounds. The reported endpoint is percent growth (GI% or GIPRCNT), where numbers from 0 - 100% represent growth inhibition, and numbers from -100% - 0 represent cell death. For example, a value of 40 represents 60% growth inhibition. A value of 0 means no net growth occurred over the course of the experiment. A value of -40 indicates 40% of cells at the beginning of the experiment died by the end of the experiment. A value of -100 means all cells are dead at the end of the experiment.
NCI-60 Human Tumor Cell Lines Screen was performed using the standard one-dose NCI protocol, which is described in more detail at https://dtp.cancer.gov/discovery_development/nci-60/default.htm.
Compounds with GIPRCNT values below 10 were considered active. Activity score was based on GIPRCNT using the following formula: […]
Score is 0 for GIPRCNT values of 100 or above, 50 for GIPRCNT values of 0, and 100 for GIPRCNT values of -100.

SMILES | growth
CC[C@]12C=CCN3CC[C@@]4(c5ccc(OC)cc5N(C)[C@H]4[C@@](O)(C(=O)OC)[C@@H]1OC(=O)CCN1CCc4ccccc4C1)[C@@H]32 | 96.8%
O=C(CSc1nc2ccccc2c(=O)n1-c1ccc(Cl)c(Cl)c1)Nc1ccc(S(=O)(=O)Nc2ccc(Cl)nn2)cc1 | 99.4%
O=[N+]([O-])c1ccc(NC(=S)NNC(=S)Nc2ccc(F)cc2)cc1 | 90.9%
O=C1C(SCc2ccccc2)=C(Cl)CN1c1ccc(Cl)cc1 | 106%
CCOC(=O)c1cccnc1Nc1ccc(NC(=O)Nc2ccc(Cl)c(C(F)(F)F)c2)cc1 | 17.2%
COc1cc(OC)cc(-c2cc(-c3c[nH]c4ccccc34)nc(-c3c[nH]c4ccccc34)c2C#N)c1 | 103%
CC[C@]12C=CCN3CC[C@]4(C(=C(C(=O)OC)C1)Nc1cc5c(cc14)[C@@H]1[C@H](O5)[C@@H](O)[C@@]4(CC)CC(C(=O)OC)=C5Nc6cc(O)ccc6[C@@]56CCN1C46)C32 (stereo not given in full) | 10.3%
C#CCn1cc(/C=N/Nc2nc(-c3ccc(Br)cc3)cs2)c2ccccc21 | 97.3%
COc1ccc2c(c1)C=CC1(O2)Oc2ccc(OC)cc2C=C1C (stereo not given) | 7.29% (active)
O=C1/C(=C/c2cc(F)cc(F)c2)Cc2cc3c(cc21)OCO3 | 30.3%
Cc1ccc(C(=O)Nc2ccc(CNCCN3CCNCC3)c(C(F)(F)F)c2)cc1C#Cc1cnc2cccnn12 | -44.9% (active)
CSc1ccc(/C(=N/N=C(N)N)c2ccc(Cl)cc2)cc1 | -12.7% (active)
CC(C)(C)OC(=O)Nc1ccc(-c2cccc(Oc3ccc4nnc(Cl)n4n3)c2)cc1 | 82.4%
Cc1c(C(=O)/C=C/c2ccc(Cl)cc2)nnn1-c1ccc2oc(=O)ccc2c1 | 102%
CC[C@]12CC(C(=O)OC)=C3Nc4ccccc4[C@@]34CCN(C14)[C@@H]1c3cc4c(cc3O[C@@H]1[C@H]2O)NC1=C(C(=O)OC)C[C@@]2(CC)C3N(CC[C@@]143)C[C@H]1O[C@H]12 (stereo not given in full) | 15.3%
CN1CCN(c2ccc(Nc3nc(NCCCNS(=O)(=O)c4ccccc4)c4sccc4n3)cc2)CC1 | 36.9%
CC1(C)C=Cc2cc(/C(N)=N/C(N)=N/c3nc4ccccc4s3)ccc2O1 | 52.3%
CNC(=O)Nc1ccc(Nc2cc(-c3ccc(-n4cccn4)cc3)[nH]n2)c(C)c1 | 97.3%
N#Cc1nc(-c2ccc(Cl)cc2)oc1N1CCC(S(=O)(=O)N2CCOCC2)CC1 | 103%
N#Cc1c(-c2cccs2)cc(-c2cnccn2)nc1SCC(=O)N/N=C/c1ccncc1 | 108%

SMILES | growth
O=C(COc1ccc(/C=C2\C(=O)Nc3ccc(Cl)cc32)cc1)Nc1ccc(Cl)cc1 | 23.7%
CN1CCN(c2ccc(Nc3nc(NCCCNS(=O)(=O)c4cccc5ccccc45)c4sccc4n3)cc2)CC1 | -14% (active)
COc1cccc2c1[C@H](OC)[C@]13O[C@@]1(C2=O)[C@H](O)[C@H](C)[C@@](O)(C(=O)[C@@H]1O[C@H]1C)[C@@H]3O | -33.2% (active)
O=C(CCCCCC/C=C\c1csc(Br)n1)NO | 85.8%
CSc1ccc(/C(=N/N=C(N)N)c2ccc(F)cc2)cc1 | 6.38% (active)
Cc1ccc(C)c(NC2=C(Cl)C(=O)c3nc(C)ccc3C2=O)c1 | 48.9%
CC(Nc1ncnc2ccc(-c3cnc4cnccn34)cc12)c1ccccc1 (stereo not given) | 61%
CC1=C(SCC(=O)OCCCCCC(C)C)C(=O)c2ccccc2C1=O | 102%
CN1CCN(Cc2ccc(/C=N/Nc3ccnc4cc(Cl)ccc34)cc2)CC1 | 83.1%
Cc1csc(/N=C(N)/N=C(\N)c2cccnc2)n1 | 62.3%
CC(=O)OCCCCN1C=C/C(=C\C(=O)n2ccc3ccccc32)c2ccccc21 | 102%
COC(=O)[C@@H](Cc1c[nH]c2ccccc12)NC(=O)CCCCOc1cc(O)c2c(=O)cc(-c3ccccc3)oc2c1 | 94.4%
O=C1C(N2CCN(c3ccccc3)CC2)=C(Cl)C(=O)c2ncccc21 | 38.7%
O=C(CSc1cc[n+](CCCCO)c2ccccc12)n1ccc2ccccc21 | 99.2%
CCCCCCNC(=O)Oc1ccc(/C(=C(/C)c2ccc(Cl)cc2)c2ccc(OCCN3CCCCCC3)cc2)cc1 | 40.9%
CCCCN1C(=O)/C(=c2\sc3n(c2=O)C2C(NN=3)N(CC)C(=O)N2CC)c2cccc(C)c21 (stereo not given) | 18.8%
O=C(/C=C/c1cccc(F)c1)c1cccc(OCCCOc2cccc(C(=O)/C=C/c3cccc(F)c3)c2)c1 | 96.1%
CN1CCN(Cc2ccc(NC(=O)c3cncc(C#Cc4cnc5ccc(OCCCS(C)(=O)=O)nn45)c3)cc2C(F)(F)F)CC1 | -64.1% (active)
Clc1cccc(/C=N/Nc2nc(N/N=C/c3cccc(Cl)c3)nc(N3CCOCC3)n2)c1 | 78.2%
O=S(=O)(NCCCNc1nccc(-c2[nH]c(-c3ccccc3)nc2-c2ccc(F)c(O)c2)n1)c1cccc2ccccc12 | 35.5%
